Screens: PubChem, Broad Institute
Shown is part of a subset that was picked to be rich in hits.
A1 inh: A1 inhibition; MEF A1-2A-BIM cells, caspase-Glo luminescence, 3 h; percent of clofoctol signal, DMSO as zero; caspase activation, % (concentration not given with the values); 21,000 tested, 0.51% active; AID 2241;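 active means most replicate scores above 10, or exactly half above 10 with mean activity above 10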;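 further: effector caspase 3 and 7 activity cleaving a DEVD luciferin substrate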
* hit, by the source's call.

SMILES | A1 inh
C[C@H]1CC[C@@H]2[C@@H](C)[C@H]3[C@H](C[C@H]4[C@@H]5CC=C6CC(O[C@@H]7O[C@H](CO)[C@@H](O)[C@H](O[C@@H]8O[C@H](CO)[C@@H](O)[C@H](O)[C@H]8O)[C@@H]7O[C@@H]7O[C@@H](C)[C@H](O)[C@@H](O)[C@H]7O)CC[C@]6(C)[C@H]5CC[C@]34C)N2C1 (some centres not stated) | -1.9
CO[C@H]1[C@@H](O)[C@@H](C)O[C@@H](O[C@@H]2C=C3C(OC(C)=O)CC4(O)C(CC[C@]5(C)[C@@H](C6=CC(=O)OC6)CC[C@]45O)[C@@]3(C)CC2)[C@@H]1O (some centres not stated) | 0.6
CN(C)C(=O)Oc1nnc(SCCS(=O)(=O)c2ccc(F)cc2)n1-c1ccccc1 | -0.5
CC(=O)NC1C(OC2OC(CC(O)C3OC(n4ccc(=O)[nH]c4=O)C(O)C3O)C(O)C(O)C2NC(=O)/C=C/CCCCCCCCCC(C)C)OC(CO)C(O)C1O (configuration not stated) | 3.1
COc1ccc2c(c1OC)C(=O)O[C@H]2[C@H]1c2cc3c(cc2CCN1C)OCO3 | 1.4
C/C=C(/C)C(=O)O[C@H]1C(C)=C2[C@H]([C@@H]1OC(=O)CCCCCCC)[C@@](C)(OC(C)=O)C[C@H](OC(=O)CCC)[C@@]1(O)[C@H]2OC(=O)[C@@]1(C)O | 12.0*
CC(=O)O[C@H]1CC[C@]2(C=O)[C@H]3CC[C@]4(C)[C@@H](C5=CC(=O)OC5)CC[C@]4(O)[C@@H]3CC[C@]2(O)C1 | 0.3
CC1C/C=C/C2C3OC3(C)C(C)C3C(Cc4ccccc4)NC(=O)C23OC(=O)O/C=C/C(C)(O)C1=O (configuration not stated) | 16.0*
CCN(CC)c1nc2ccccc2c(=O)n1-c1ccccc1 | 0.3
CCOC(=S)SCc1nc2ccccc2c(=O)n1-c1ccccc1 | 0.2
CN(C)C(=O)Oc1cccc(N)c1 | 1.4
CC(C)[C@]12O[C@H]1[C@@H]1O[C@]13[C@]1(O[C@H]1C[C@H]1C4=C(CC[C@@]13C)C(=O)OC4)[C@@H]2O | 16.4*
CCNCC(O)c1cccc(OC(=O)c2ccccc2C)c1 (configuration not stated) | -0.2
C[C@@H]1C(=O)O[C@H]2[C@H]1CC[C@@]1(C)C=CC(=O)[C@@]3(C)O[C@@]213 | 0.4
C/C=C(\C)C(=O)OC1C(C)=C2C(C1OC(=O)CCCCCCC)C(C)(OC(C)=O)CC(OC(=O)CCC)C1(O)C2OC(=O)C1(C)O (configuration not stated) | 2.3
C/C=C(\C)[C@H](O)[C@H](C)/C=C(C)/C=C/C/C(C)=C/Cc1[nH]c(OC)c(OC)c(=O)c1C | 0.0
COC1CC(O[C@H]2CC[C@@]3(C)C(CCC4C3CC[C@]3(C)C(C5=CC(=O)OC5)CCC43O)C2)OC(C)C1OC1OC(COC2OC(CO)C(O)C(O)C2O)C(O)C(O)C1O (some centres not stated) | 0.1
COc1cc2c(cc1OC)C(C)NCC2 (configuration not stated) | 0.0
COC[C@H]1OC(=O)c2coc3c2[C@@]1(C)C1=C(C3=O)[C@@H]2CCC(=O)[C@@]2(C)C[C@H]1OC(C)=O | 61.9*
Cc1cc(Br)c(NC(=O)C2C(C)(C)C2(C)C)c(Br)c1 | 0.1
CC(C)n1[nH]c(=O)c2c1NC(=O)CSC2c1ccc(Br)cc1 (configuration not stated) | 0.7
CC(=O)OC1CCC2(C)C(CC[C@@H]3[C@@H]2CCC2(C)C(C4=CC(=O)OC4)CCC32O)C1 (some centres not stated) | -0.4
C=CC/C=C\C/C=C\CCCCCCCc1cc(O)cc(O)c1 | -0.2
COc1ccc2c(c1OC)CN1CCc3cc4c(cc3C1C2)OCO4 (configuration not stated) | -0.7
Cc1cc(OCc2c(F)cccc2Cl)c2c3c(c(=O)oc2c1)CCCC3 | 0.6
SMILES | A1 inh
CCC(C)[C@H]1C(=O)O[C@H](C(C)C)C(=O)N(C)[C@@H](C(C)CC)C(=O)O[C@H](C(C)C)C(=O)N(C)[C@@H](C(C)CC)C(=O)O[C@H](C(C)C)C(=O)N1C (some centres not stated) | 86.1*
COc1ccc2c(c[n+](C)c3c4cc5c(cc4ccc23)OCO5)c1OC | 161.3*
CO/C1=C/C(C)=C/[C@@H](C)[C@@H](O)[C@@H](C)C/C(C)=C/C=C\[C@H](OC)[C@@H]([C@@H](C)[C@@H](O)[C@H](C)[C@@]2(O)C[C@@H](O)[C@H](C)[C@@H](C(C)C)O2)OC1=O | 0.2
C[C@@H]1CCC/C=C/[C@H]2C[C@@H](O)C[C@@H]2[C@@H](O)/C=C\C(=O)O1 | 4.8
O=C(c1noc2c1COc1ccccc1-2)N1CCC2(CC1)OCCO2 | -6.4
COc1cc2c(cc1O)CCNC2C (configuration not stated) | -0.6
CCOC(=O)c1cc(C(C)(C)C)nc(OC(=O)N(C)C)c1C#N | -0.4
CC[C@H]1CN2CCc3cc(OC)c(OC)cc3[C@@H]2C[C@@H]1C[C@H]1NCCc2cc(O)c(OC)cc21 | 18.6*
C[C@H]1O[C@@H](O[C@H]2C[C@@H](O)[C@]3(CO)C4C(CC[C@]3(O)C2)[C@@]2(O)CC[C@H](C3=CC(=O)OC3)[C@@]2(C)C[C@H]4O)[C@@H](O)[C@@H](O)[C@H]1O (some centres not stated) | -0.6
C[C@@H]1O[C@@H](O[C@H]2C[C@@H](O)[C@]3(CO)C4C(CC[C@]3(O)C2)[C@@]2(O)CC[C@H](C3=CC(=O)OC3)[C@@]2(C)C[C@H]4O)[C@H](O)[C@H](O)[C@H]1O (some centres not stated) | 0.8
